From PubChem BioAssay AID1347383 (Zoeller Lab, School of Medicine, Boston University, 2020) come the findings set out here.

Active and inactive are the calls of the source.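 The calls were made as follows: active = cell survival after UV exposure 2 SD above solvent-only control wells at 10 µM, confirmed on one or two repeats; inactive = the rest.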

The assay in a line: protection of CHO cells from pyrene-fatty acid UV killing, primary screen, phospholipid biosynthesis inhibitor project, ZR-82 cells, Analyticon library, screen 2 (AID 1347383).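 Also: survival reflects blocked phospholipid synthesis cutting uptake of the phototoxic fatty acid; compound and fatty acid exposure 3 h then viability read next day.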 The settings on record: ZR-82 CHO cells, CellTiter Blue, at 10 µM, peroxisome-deficient CHO-K1 variant, with DGAT-1, DGAT-2 and ACAT inhibitors. (Resazurin is reduced to fluorescent resorufin, in cell work by metabolically active cells.)
As for `C=C(C(=O)O)C(CCCCCC)C(=O)O` (centres undefined), the molecule was classed as inactive.
Then `CC1(O)CC(C)(O)C2=C(O1)C(=O)c1ccccc12` (centres undefined), with “inactive”; and `CC(=O)c1c(O)cc(O)c(C/C=C(\C)CCC=C(C)C)c1O`, with “inactive”; and `COc1ccc(CC(C)C(C)Cc2ccc3c(c2)OCO3)cc1OC` (centres undefined), with “inactive”.
The value for `Oc1cc(O)cc(CCCCCCCCCCc2cc(O)cc(O)c2)c1` was “inactive”; that for `O=C(O)/C=C/c1ccc(O[C@@H]2O[C@H](CO)[C@@H](O)[C@H](O)[C@H]2O)cc1` was “inactive”.
On to `COC1=CC(=O)CC(C)C12Oc1cc(OC)cc(OC)c1C2=O` (centres undefined), for which the molecule was classed as inactive.
Then `COC(=O)C1=CO[C@@H](C)[C@H]2CN3CCc4c([nH]c5ccccc45)[C@@H]3C[C@H]12`, with “active”; and `CCC(C)C1NC(=O)C(Cc2ccccc2)NC(=O)C(CCCCCC(=O)C(O)CO)NC(=O)C2CCCCN2C1=O` (centres undefined), with “inactive”.
`COc1cc(CC2COC(=O)C2(O)Cc2ccc(O)c(OC)c2)ccc1O` (centres undefined): the molecule was called inactive.
The value for `CC(C)(O)/C=C/C1=CC(O)C(C)(O)CC1O` (centres undefined) was “inactive”.
The value for `O=c1c(O)c(-c2cc(O)c(O)c(O)c2)oc2cc(O)cc(O)c12` was “inactive”; that for `CC(C)CC(O)C(=O)NC(C)C(=O)NC(CC(C)C)C(=O)NCCCC(=O)O` (centres undefined) was “inactive”; that for `CC(C)(O)[C@@H]1CCC(C)([C@H]2CC[C@]3(C)[C@@H]2[C@H](O)CC2[C@@]4(C)CC[C@H](O)C(C)(C)[C@@H]4CC[C@]23C)O1` (some centres undefined) was “inactive”.
The value for `OCc1ccccc1O[C@@H]1O[C@H](CO)[C@@H](O)[C@H](O)[C@H]1O` was “inactive”; that for `CC[C@H](C)C(=O)O[C@H]1C[C@@H](C)C=C2C=C[C@H](C)[C@H](CC[C@@H]3C[C@@H](O)CC(=O)O3)[C@H]21` was “inactive”; that for `C=C1[C@H]2CC[C@H](C(=O)O)[C@@]23CC[C@H](C3)C1(C)C` was “inactive”.
As for `COc1cc(OC)c(C(O)C(C)O)cc1OC` (centres undefined), the outcome was inactive.
With `C/C=C/CCC1Cc2cc(O)c(CCCC)c(O)c2C(=O)O1` (centres undefined), the result was inactive.
Then `COc1cc(/C=C(/C)C(C)Cc2ccc(O)c(OC)c2)ccc1O` (centres undefined), with “inactive”.
The value for `C[C@@H]1C[C@@H](O)C2[C@@](C)(CO)CCC[C@]2(C)[C@@]1(O)CCc1ccoc1` (some centres undefined) was “inactive”; that for `C=CCc1ccc(O)c(O)c1` was “inactive”.
The value for `CCC(C)C(=O)OC1CCCC2C=CC(C)C(CCC(O)CC(O)CC(=O)O)C21` (centres undefined) was “inactive”; that for `CCCC/C=C\CCCCCCCc1cc(=O)c2ccccc2n1C` was “inactive”; that for `O=C1C(c2[nH]c3ccccc3c2O)=Nc2ccccc21` was “inactive”.
On to `CCC/C=C\CC(N)CC(=O)O` (centres undefined), for which the molecule was called inactive.
Then `C=C1NC(=O)C2CCCN2C1=O` (centres undefined), with “inactive”; and `O=C(/C=C/c1ccc(O)cc1)c1c(O)cc(O)cc1O`, with “inactive”.
With `CC(C)Cc1cnc(CCC(N)=O)c(=O)[nH]1`, the molecule was called inactive.
The value for `CC(O)C(O)c1ccc(OC(C)C(O)c2ccc(O)cc2)cc1` (centres undefined) was “inactive”.
Then `O=c1ccc2cc3ccoc3cc2o1`, with “inactive”; and `COc1cc(C[C@H]2COC[C@@H]2Cc2ccc(O)c(OC)c2)ccc1O`, with “inactive”; and `C/C1=C\CCC2=C[C@@H](OC2=O)c2c(C)coc2C1`, with “inactive”.
For the molecule `O=C(/C=C/c1ccccc1)c1ccccc1O`, the molecule was classed as inactive.
Take `CC[C@H](CC[C@@H](C)[C@H]1CC[C@H]2[C@@H]3CC=C4C[C@@H](O)CC[C@]4(C)[C@H]3CC[C@]12C)C(C)C`: the result was inactive.
Regarding `CC1CCC2(C(=O)O)CCC3(C)C(C=CC4C5(C)CC(O)C(O)C6(C)COC(CC43C)C65)C2C1(C)O` (centres undefined), the molecule was classed as inactive.
Then `COc1ccc(-c2coc3cc(O)cc(O)c3c2=O)cc1`, with “inactive”; and `CC1(O)CCC2C(C3C1CCC3(C)O)C2(C)C` (centres undefined), with “inactive”.
Then `C=C(C)C(O)Cc1c(O)cc(CCc2ccccc2)c(CC=C(C)C)c1O` (centres undefined), with “inactive”.
